According to PubChem BioAssay (NCATS):
For some of these results: Results with a measured potency or affinity are listed apart. Activity calls are given as the source filed them.

conditions: Ebola virus entry assay, green fluorescence channel
For efficacy in this document: 0% is about no effect.

SMILES | efficacy
C[C@@H](NCCCc1cccc(C(F)(F)F)c1)c1cccc2ccccc12 | -223% (inactive)
COc1cc(C(C)=O)ccc1OCCCN1CCC(c2noc3cc(F)ccc23)CC1 | 81.4% (inactive)
O=C(O)CCCc1ccccc1 | -16.1% (inactive)
O=C(c1ccc(OCCN2CCCCC2)cc1)c1c(-c2ccc(O)cc2)sc2cc(O)ccc12 | -297% (inactive)
C[C@@H](c1ncncc1F)C(O)(Cn1cncn1)c1ccc(F)cc1F (stereo partly specified) | -14.3% (inactive)
COc1ccccc1Oc1c(NS(=O)(=O)c2ccc(C(C)(C)C)cc2)nc(-c2ncccn2)nc1OCCO | -15.4% (inactive)
NS(=O)(=O)c1cc2c(cc1Cl)NC=NS2(=O)=O | -8.1% (inactive)
CCCCNc1ccc(C(=O)OCCOCCOCCOCCOCCOCCOCCOCCOCCOC)cc1 | 14% (inactive)
CC1=C(C(=O)O)N2C(=O)[C@@H](NC(=O)[C@H](N)c3ccccc3)[C@H]2SC1 | 11.4% (inactive)
CCOC(=O)C1(c2ccccc2)CCN(CCC(C#N)(c2ccccc2)c2ccccc2)CC1 | -34.7% (inactive)
CN1CCN(CCCN2c3ccccc3Sc3ccc(C(F)(F)F)cc32)CC1 | -186% (inactive)
Cc1cn[nH]c1 | -9.66% (inactive)
COC(=O)CCc1ccc(OCC(O)CNC(C)C)cc1 (stereo unspecified) | 35.4% (inactive)
Cn1c(=O)c2c(ncn2CC(O)CO)n(C)c1=O (stereo unspecified) | -15% (inactive)
CCCCCOC(=O)Nc1nc(=O)n([C@@H]2O[C@H](C)[C@@H](O)[C@H]2O)cc1F | 20.9% (inactive)
O=C1[C@H](CC[C@H](O)c2ccc(F)cc2)[C@@H](c2ccc(O)cc2)N1c1ccc(F)cc1 | -26.4% (inactive)
CCCCN1C[C@H](O)[C@@H](O)[C@H](O)[C@H]1CO | 19.9% (inactive)
CNCC[C@@H](Oc1ccccc1C)c1ccccc1 | 103% (inactive)
CCc1nc(N)nc(N)c1-c1ccc(Cl)cc1 | 26.9% (inactive)

SMILES | efficacy
CN(C)/N=N/c1nc[nH]c1C(N)=O | -24.1% (inactive)
CC/C(=C(\c1ccccc1)c1ccc(OCCN(C)C)cc1)c1ccccc1 | -205% (inactive)
CCCN(CCc1cccs1)[C@H]1CCc2c(O)cccc2C1 | -47.6% (inactive)
CCC(COC(=O)c1cc(OC)c(OC)c(OC)c1)(c1ccccc1)N(C)C (stereo unspecified) | 72.4% (inactive)
CN(C)CCC=C1c2ccccc2CCc2ccccc21 | 121% (inactive)
Cc1cc(C)cc(OCC2CNC(=O)O2)c1 (stereo unspecified) | -18.5% (inactive)
CCN(CC)CCN1C(=O)CN=C(c2ccccc2F)c2cc(Cl)ccc21 | 47.1% (inactive)
OCCN1CCN(CCCN2c3ccccc3Sc3ccc(Cl)cc32)CC1 | 88.4% (inactive)
Nc1nnc(-c2cccc(Cl)c2Cl)c(N)n1 | -18.2% (inactive)
CN(C)CC/C=C1\c2ccccc2COc2ccccc21 | 117% (inactive)
CC(CN(C)C)CN1c2ccccc2CCc2ccccc21 (stereo unspecified) | 31.5% (inactive)
CN(C)c1ccc(O)c2c1C[C@H]1C[C@H]3[C@H](N(C)C)C(=O)C(C(N)=O)=C(O)[C@@]3(O)C(=O)C1=C2O | 116% (inactive)
CC(=O)N[C@@H](CS)C(=O)O | -17.9% (inactive)
Clc1ccc2c(c1)C(N1CCNCC1)=Nc1ccccc1O2 | 94.9% (inactive)
C1N2CN3CN1CN(C2)C3 | 14.5% (inactive)
Cc1cccc(C)c1OCC(C)N (stereo unspecified) | -20.8% (inactive)
CCOC(=O)C1=C(C)NC(C)=C(C(=O)OC)C1c1cccc(Cl)c1Cl (stereo unspecified) | 20.7% (inactive)
C=C(CC)C(=O)c1ccc(OCC(=O)O)c(Cl)c1Cl | 39.8% (inactive)
Nc1ccn([C@@H]2O[C@H](CO)[C@@H](O)C2(F)F)c(=O)n1 | -29.1% (inactive)

conditions: Ebola virus entry assay, blue channel fluorescence

SMILES | outcome | AC50
C[C@@H](NCCCc1cccc(C(F)(F)F)c1)c1cccc2ccccc12 | inactive | 
COc1cc(C(C)=O)ccc1OCCCN1CCC(c2noc3cc(F)ccc23)CC1 | inactive | 
O=C(O)CCCc1ccccc1 | inactive | 
O=C(c1ccc(OCCN2CCCCC2)cc1)c1c(-c2ccc(O)cc2)sc2cc(O)ccc12 |  | 6.31 µM (active)
C[C@@H](c1ncncc1F)C(O)(Cn1cncn1)c1ccc(F)cc1F (stereo partly specified) | inactive | 
COc1ccccc1Oc1c(NS(=O)(=O)c2ccc(C(C)(C)C)cc2)nc(-c2ncccn2)nc1OCCO | inactive | 
NS(=O)(=O)c1cc2c(cc1Cl)NC=NS2(=O)=O | inactive | 
CCCCNc1ccc(C(=O)OCCOCCOCCOCCOCCOCCOCCOCCOCCOC)cc1 | inactive | 
CC1=C(C(=O)O)N2C(=O)[C@@H](NC(=O)[C@H](N)c3ccccc3)[C@H]2SC1 | inactive | 
CCOC(=O)C1(c2ccccc2)CCN(CCC(C#N)(c2ccccc2)c2ccccc2)CC1 | inactive | 
CN1CCN(CCCN2c3ccccc3Sc3ccc(C(F)(F)F)cc32)CC1 |  | 7.08 µM (active)
Cc1cn[nH]c1 | inactive | 
COC(=O)CCc1ccc(OCC(O)CNC(C)C)cc1 (stereo unspecified) | inactive | 
Cn1c(=O)c2c(ncn2CC(O)CO)n(C)c1=O (stereo unspecified) | inactive | 
CCCCCOC(=O)Nc1nc(=O)n([C@@H]2O[C@H](C)[C@@H](O)[C@H]2O)cc1F | inactive | 
O=C1[C@H](CC[C@H](O)c2ccc(F)cc2)[C@@H](c2ccc(O)cc2)N1c1ccc(F)cc1 | inactive | 
CCCCN1C[C@H](O)[C@@H](O)[C@H](O)[C@H]1CO | inactive | 
CNCC[C@@H](Oc1ccccc1C)c1ccccc1 | inactive | 
CCc1nc(N)nc(N)c1-c1ccc(Cl)cc1 | inactive | 

SMILES | outcome | AC50
CN(C)/N=N/c1nc[nH]c1C(N)=O | inactive | 
CC/C(=C(\c1ccccc1)c1ccc(OCCN(C)C)cc1)c1ccccc1 |  | 1.12 µM (active)
CCCN(CCc1cccs1)[C@H]1CCc2c(O)cccc2C1 | inactive | 
CCC(COC(=O)c1cc(OC)c(OC)c(OC)c1)(c1ccccc1)N(C)C (stereo unspecified) | inactive | 
CN(C)CCC=C1c2ccccc2CCc2ccccc21 |  | 11.2 µM (active)
Cc1cc(C)cc(OCC2CNC(=O)O2)c1 (stereo unspecified) | inactive | 
CCN(CC)CCN1C(=O)CN=C(c2ccccc2F)c2cc(Cl)ccc21 | inactive | 
OCCN1CCN(CCCN2c3ccccc3Sc3ccc(Cl)cc32)CC1 |  | 6.31 µM (active)
Nc1nnc(-c2cccc(Cl)c2Cl)c(N)n1 | inactive | 
CN(C)CC/C=C1\c2ccccc2COc2ccccc21 | inactive | 
CC(CN(C)C)CN1c2ccccc2CCc2ccccc21 (stereo unspecified) | inactive | 
CN(C)c1ccc(O)c2c1C[C@H]1C[C@H]3[C@H](N(C)C)C(=O)C(C(N)=O)=C(O)[C@@]3(O)C(=O)C1=C2O | inactive | 
CC(=O)N[C@@H](CS)C(=O)O | inactive | 
Clc1ccc2c(c1)C(N1CCNCC1)=Nc1ccccc1O2 |  | 14.1 µM (active)
C1N2CN3CN1CN(C2)C3 | inactive | 
Cc1cccc(C)c1OCC(C)N (stereo unspecified) | inactive | 
CCOC(=O)C1=C(C)NC(C)=C(C(=O)OC)C1c1cccc(Cl)c1Cl (stereo unspecified) | inactive | 
C=C(CC)C(=O)c1ccc(OCC(=O)O)c(Cl)c1Cl | inactive | 
Nc1ccn([C@@H]2O[C@H](CO)[C@@H](O)C2(F)F)c(=O)n1 | inactive | 
